Most compounds without a hit are left out; they make up all but 18% or so of the library.
TDP1 cell noCPT = qHTS for Inhibitors of human tyrosyl-DNA phosphodiesterase 1 (TDP1): qHTS in cells in absence of CPT | Potency, µM (top dose mostly 46.2 µM), without a hit: at the top dose activity change, negative = growth inhibition, actives largely listed as inhibitors | actives 15% (n = 420,000) | DT40 Tdp1-/- hTDP1 cells, no CPT, ATP luminescence, 48 h; further: nearly all actives have a fitted effect of over 55% in size
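Compound effects on proliferation are scored in DT40 Tdp1-/-;hTDP1 cells in the absence of CPT. ATP levels (CellTiter-Glo luminescence) are recorded after a ≥48 hr, 37 °C incubation.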
TDP1 inh = qHTS Assay for Inhibitors of Tyrosyl-DNA Phosphodiesterase (TDP1); Tyrosyl-DNA phosphodiesterase 1 (Homo sapiens), Q9NUW8; recombinant TDP1, AlphaScreen DNA substrate cleavage; Potency, µM (highest dose often 130 µM), inactives show at the top dose activity change, negative = inhibition, hits mostly inhibitors; actives 0.28% (n = 350,000); further: nearly all actives have a fitted effect of over 40% in size
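Signal: AlphaScreen proximity between streptavidin donor and anti-FITC acceptor beads on intact substrate. Reaction: Tdp1 1 nM, substrate 15 nM final, 5 min RT after 15 min compound preincubation.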
VDR inhibitor = Inhibitors of the vitamin D receptor (VDR): qHTS; Vitamin D3 receptor (Homo sapiens), P11473; VDR-SRC2-3 peptide fluorescence polarization, 2 h; Potency, µM, without a hit: max response, negative = inhibition, hits mostly inhibitors; actives 0.93% (n = 400,000); AID 504847, 2011
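Fluorescence polarization assay measuring small-molecule disruption of VDR binding to the coregulator peptide SRC2-3. Compounds were pin-transferred (23 nl) into the reagent mix and incubated 2 h at room temperature before reading.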
TDP1 cell CPT = qHTS for Inhibitors of human tyrosyl-DNA phosphodiesterase 1 (TDP1): qHTS in cells in presence of CPT; chicken DT40 Tdp1-/-;hTDP1 cells + 20 nM CPT, ATP luminescence, 48 h; Potency, µM (highest dose often 46.2 µM), for inactives: top-dose activity change, negative = growth inhibition, actives largely listed as inhibitors; actives 12% (n = 420,000); AID 686979, 2013; further: nearly all actives have a fitted effect of over 55% in size
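Cell growth measured by CellTiter-Glo luminescence after a minimum 48 h, 37 C compound exposure with 20 nM CPT in Tdp1-knockout DT40 cells stably expressing hTDP1, seeded 400/well; qHTS titration format.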
GCN5L2 inh = qHTS Assay for Inhibitors of GCN5L2 | GCN5L2 HAT assay, ThioGlo1 CoA-SH fluorescence | Potency, µM (series often up to 58.9 µM), for the others: at the top dose activity change, negative = inhibition, hits mostly inhibitors | actives 0.21% (n = 390,000) | AID 504327, 2011
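Preincubate 20nM GCN5L2 with compound 15 min, RT → add 50uM ThioGlo1 + 75uM H3(1-25) + 70uM acetyl-CoA → read fluorescence 0 and 20 min. Primary qHTS; fluorescent artifacts likely.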
PLK1 PBD inh = qHTS for Inhibitors of PLK1-PDB (polo-like kinase 1 - polo-box domain): Primary Screen | Plk1 PBD binding of FITC phosphopeptide, fluorescence polarization | Potency, µM, without a hit: max response, negative = inhibition, usual class: inhibitors | actives 2.8% (n = 360,000); further: series mostly up to about 57 µM; nearly all actives have a fitted effect of over 65% in size
Target sequence (P53350 whole entry, looked up, the tested form may be a part): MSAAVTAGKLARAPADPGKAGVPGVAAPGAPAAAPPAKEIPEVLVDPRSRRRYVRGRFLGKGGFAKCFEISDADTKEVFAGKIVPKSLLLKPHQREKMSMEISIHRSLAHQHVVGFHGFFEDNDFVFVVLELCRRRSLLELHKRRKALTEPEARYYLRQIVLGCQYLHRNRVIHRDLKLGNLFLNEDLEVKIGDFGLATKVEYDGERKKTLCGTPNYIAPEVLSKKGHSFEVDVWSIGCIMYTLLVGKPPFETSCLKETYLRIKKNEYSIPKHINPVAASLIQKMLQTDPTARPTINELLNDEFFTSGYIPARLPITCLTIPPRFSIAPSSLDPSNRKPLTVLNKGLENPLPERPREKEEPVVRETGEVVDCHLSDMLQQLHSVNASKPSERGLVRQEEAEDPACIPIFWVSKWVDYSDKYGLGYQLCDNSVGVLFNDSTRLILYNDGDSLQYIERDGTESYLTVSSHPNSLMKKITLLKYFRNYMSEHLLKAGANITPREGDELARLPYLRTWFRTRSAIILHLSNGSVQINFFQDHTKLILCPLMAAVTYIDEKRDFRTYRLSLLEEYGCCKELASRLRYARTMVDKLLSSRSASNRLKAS
Numbers without * were called inactive; ? = inconclusive; / = no result shown; [ ] = dose if it differs, or a comment. The call rests on the fitted dose curve; in most records, active means well fitted curve in the direction sought with a large enough effect; inconclusive means small, poorly fitted or top-dose-only effect, or another doubt; inactive means no such curve, though single readings can be large; an effect the other way counts as inactive or inconclusive. On the % scale 0 is the no-effect control and ±100 the full control effect; potency means the concentration at half of the fitted maximal effect.

SMILES	TDP1 cell noCPT	TDP1 inh	VDR inhibitor	TDP1 cell CPT	GCN5L2 inh	PLK1 PBD inh
CCN(CC)C(=O)CSc1nc2ccccc2c(=O)n1CCC(=O)N1CCN(c2ccccc2)CC1	?	4%	-22%	16µM*	-6%	2%
COCc1cc(C)n(CC(=O)Nc2ccc3c(c2)OCO3)c(=O)c1C#N	?	4%	-4%	1%	-7%	-2%
CCc1ccc(NC(=O)c2cccnc2)cc1	-7%	6%	-1%	-7%	-6%	-2%
CC1CCN(CCCNC(=O)C2CCCN(c3ncnc4c3nc3n4CCCCC3)C2)CC1 (configuration not stated)	-14%	1%	-21%	-5%	2%	-5%
CC(C)(C)C(=O)Nc1cc(S(=O)(=O)Nc2ccc(Cl)cc2)ccc1Cl	23µM*	2%	-12%	18µM*	-13%	-8%
COc1ccc(NC(=O)C2Cc3c(-c4ccccc4Oc4ccccc4)ccnc3O2)cn1 (configuration not stated)	15µM*	/	/	15µM*	/	-7%
c1ccc(CNc2c(-c3cccc(SC4CCCCC4)c3)nc3ccccn23)cc1	?	0%	-16%	?	-22%	-14%
O=C(COC(=O)c1ccc2c(c1[N+](=O)[O-])C(=O)c1ccccc1C2=O)NC1CC1	?	4%	-18%	3.7µM*	-10%	-1%
O=C(N/N=C/c1ccc(Cl)c([N+](=O)[O-])c1)c1cc(-c2ccccc2)nc2ccccc12	7.3µM*	0%	-3%	6.5µM*	-4%	?
COc1cccc(/C=C/C(=O)NNC(=O)c2ccncc2)c1OC	-4%	2%	-4%	2%	-1%	-3%
Cc1nn(Cc2c(F)c(F)c(F)c(F)c2F)c(C)c1NC(=O)c1nn(C)c(C)c1Br	?	2%	-19%	?	-17%	-1%
CCOc1ccc(CC(=O)Nc2nnc3n2CCS3)cc1	-25%	-4%	-2%	-2%	0%	/
O=C1CC(c2ccccc2)Cc2[nH]c(=O)c(-c3nc(-c4ccc(Cl)cc4)cs3)cc21 (configuration not stated)	0.65µM*	-2%	-13%	0.58µM*	4%	/
O=C(Cc1cccs1)NCCS(=O)(=O)N1CCN(c2ccccc2F)CC1	5.8µM*	/	12%	7.3µM*	-5%	-4%
CCc1ccc2nc(SCC(=O)Nc3nnc(C)s3)c(C)cc2c1	?	5%	-1%	9.2µM*	4%	-9%
Cc1nnc(N(C(=O)c2cnccn2)c2ccccc2)s1	?	6%	-5%	?	0%	11µM*
Cc1ccc(NC(=O)NCCOCCn2c(=O)oc3ccccc32)c(C)c1	5.8µM*	2%	7%	4.6µM*	-3%	/
CC(=O)c1cc2cccc(OC3(C)CCN(Cc4ccc(-c5ccccn5)cc4)C3)c2o1 (configuration not stated)	18µM*	/	/	?	/	-10%
O=C(NC(Nc1nc2ccc([N+](=O)[O-])cc2s1)(C(F)(F)F)C(F)(F)F)c1ccccc1Cl	0.18µM*	5%	2%	0.33µM*	-3%	9%
CCCCCN(C(=O)CCC(=O)OCCOc1cccc(C)c1)c1c(N)n(CCCC)c(=O)[nH]c1=O	21µM*	2%	?	?	0%	-7%
COc1ccc(CCn2c(C)c(C(C)=O)c(C(C)=O)c2C)cc1OC	2%	0%	-4%	2%	-13%	-5%
CC(=O)c1ccccc1OCC(O)CN1CCN(CCN2C(=O)c3cccc4cccc(c34)C2=O)CC1 (configuration not stated)	6.5µM*	11%	-2%	6.5µM*	14%	-17%
Cc1ccccc1CN1C[C@@H]2C[C@@H](c3cn[nH]c3-c3ccc(F)cc3)N3CCC[C@@]23C1=O	21µM*	5%	8%	18µM*	-7%	2%
COc1ccc(Cl)cc1NS(=O)(=O)c1cccc(C(=O)NC2CC2)c1	-29%	0%	-9%	-10%	-3%	1%
CCN(CC)c1ccc(-c2nn3c(-c4n[nH]c5c4CCC5)nnc3s2)cc1	0.65µM*	6%	19%	0.92µM*	-6%	-20%
SMILES	TDP1 cell noCPT	TDP1 inh	VDR inhibitor	TDP1 cell CPT	GCN5L2 inh	PLK1 PBD inh
CCOC(=O)c1noc2ncnc(Nc3cc(Cl)c(OC)cc3OC)c12	10%	6%	-2%	-12%	0%	/
O=[N+]([O-])c1cc(S(=O)(=O)Nc2ccccc2)ccc1NCc1ccccc1	-2%	8%	12%	-23%	-8%	0%
NS(=O)(=O)c1ccc(CCNC(=O)Nc2ccc(Cl)c(Cl)c2)cc1	23µM*	2%	-4%	?	-10%	-14%
Cc1ccc(NC(=O)C2CC(=O)Nc3ncnn32)cc1Cl (configuration not stated)	16%	/	-17%	-29%	-2%	27µM*
CCOc1ccc(NC(=O)CN(C)C(=O)c2ccc(OCc3ccccc3)c(OC)c2)cc1OCC	-13%	1%	-8%	-25%	-12%	-11%
COc1cc(OC)c(N(C)C(=O)c2cn(C3CCCC3)c(=O)c3c2c2ccccc2n3C)cc1Cl	8.2µM*	5%	6%	10µM*	-16%	/
COCCCC1CCN(Cc2cn[nH]c2-c2cc(OC)c(OC)c(OC)c2)CC1	?	-3%	-16%	-1%	-5%	3%
CCCc1nnc(NC(=O)c2cc(=O)c3cc(C)c(C)cc3o2)s1	-19%	-1%	4%	4%	-4%	/
Cc1cc(C(=O)CN2C(=O)NC(C)(c3cc(F)ccc3F)C2=O)c(C)n1C1CC1 (configuration not stated)	16µM*	5%	-7%	?	-4%	-11%
C=CCn1c(SCC(=O)c2cccs2)nc2sc(C)cc2c1=O	21µM*	5%	-28%	?	-10%	-18%
O=C(c1ccco1)N1CCN(c2nc(C3CC3)nc3sc4c(c23)CCCC4)CC1	?	6%	?	26µM*	-4%	-24%
COc1cc2[nH]c(=S)nc(NCCc3ccc(S(N)(=O)=O)cc3)c2cc1OC	0%	-10%	-1%	0%	-10%	2%
